Results filed as inconclusive are left out. Entries that show only a call come without a potency. Calls of active or inactive are those of the source. The call rests on the fitted dose curve; in most records, active means well fitted curve in the direction sought with a large enough effect; inconclusive means small, poorly fitted or top-dose-only effect, or another doubt; inactive means no such curve, though single readings can be large; an effect the other way counts as inactive or inconclusive.
What was measured:
[1] = qHTS of pediatric cancer cell lines to identify multiple opportunities for drug repurposing: Confirmatory screen for control Hh wild type fibroblast cells (AID 1347121); further: nearly all actives have a fitted effect of over 70% in size; further: potency means the concentration at half of the fitted maximal effect
Method in brief: (§1)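 Cells (500-1,000/well) in growth media were settled 5 h at 37 degrees C, then given compounds for 48 h. Viability was read as CellTiter-Glo luminescence. Primary runs used MIPE at 11 points (0.78 nM-46 µM) and NPC at 8 points (0.59 nM-46 µM); follow-ups used 11 points.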

[2] = qHTS of pediatric cancer cell lines to identify multiple opportunities for drug repurposing: Confirmatory screen for Rh41 cells (AID 1347123);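 further: 48 h compound exposure; nearly all actives have a fitted effect of over 60% in size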; further: potency means the concentration at half of the fitted maximal effect
Method in brief: as §1

[3] = qHTS of pediatric cancer cell lines to identify multiple opportunities for drug repurposing: Confirmatory screen for RD cells (AID 1347124);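 further: cells exposed to compound for 48 h before viability readout; nearly all actives have a fitted effect of over 65% in size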; further: potency means the concentration at half of the fitted maximal effect
Method in brief: as §1

[4] = qHTS of pediatric cancer cell lines to identify multiple opportunities for drug repurposing: Confirmatory screen for Rh30 cells (AID 1347126); further: nearly all actives have a fitted effect of over 55% in size; further: potency means the concentration at half of the fitted maximal effect
Method in brief: as §1

[5] = qHTS of pediatric cancer cell lines to identify multiple opportunities for drug repurposing: Confirmatory screen for Saos-2 cells (AID 1347127); further: nearly all actives have a fitted effect of over 60% in size; further: potency means the concentration at half of the fitted maximal effect
Method in brief: as §1

[6] = qHTS of pediatric cancer cell lines to identify multiple opportunities for drug repurposing: Confirmatory screen for OHS-50 cells (AID 1347128);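 further: compound exposure lasted 48 h at 37 degrees C; nearly all actives have a fitted effect of over 55% in size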; further: potency means the concentration at half of the fitted maximal effect
Method in brief: as §1

[7] = qHTS of pediatric cancer cell lines to identify multiple opportunities for drug repurposing: Confirmatory screen for SK-N-SH cells (AID 1347129);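 further: cells exposed to compound for 48 h before viability read; nearly all actives have a fitted effect of over 60% in size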; further: potency means the concentration at half of the fitted maximal effect
Method in brief: as §1

[8] = qHTS of pediatric cancer cell lines to identify multiple opportunities for drug repurposing: Confirmatory screen for U-2 OS cells (AID 1347122); further: nearly all actives have a fitted effect of over 65% in size; further: potency means the concentration at half of the fitted maximal effect
Method in brief: as §1

[9] = target: N-terminal Xaa-Pro-Lys N-methyltransferase 1 (Homo sapiens) (UniProt Q9BV86); assay: qHTS Assay for Inhibitors of N-terminal methyltransferase 1 (NTMT1): LOPAC validation of the NTMT1 SAHH-coupled ThioGlo3 Assay (AID 1347143);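 further: SAH from peptide methylation measured as thiol fluorescence via SAHH coupling and ThioGlo3; nearly all actives have a fitted effect of over 70% in size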
N-terminal Xaa-Pro-Lys N-methyltransferase 1 (Homo sapiens), sequence (Q9BV86 whole entry, looked up): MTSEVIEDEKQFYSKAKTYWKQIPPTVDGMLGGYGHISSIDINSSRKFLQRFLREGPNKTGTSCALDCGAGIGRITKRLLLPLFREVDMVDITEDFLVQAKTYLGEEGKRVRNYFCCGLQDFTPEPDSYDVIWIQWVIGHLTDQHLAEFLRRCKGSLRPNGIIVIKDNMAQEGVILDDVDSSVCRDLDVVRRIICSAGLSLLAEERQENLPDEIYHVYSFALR
Description: Assay Submitter (PI): Rong Huang Ph.D, Purdue University, West Lafayette, IN 47907 The N-terminal methytransferase 1 is the first methyltransferase that methylates protein alpha-N-amines and plays an important role in regulating cell mitosis, chromatin interactions and DNA repair. It is observed to be over-expressed in various cancer patient tissues like malignant melanoma and colorectal cancer tissues. Knockdown of NTMT1 in cancer cells causes cell mitotic defects and enhances sensitivity to DNA damaging chemotherapeutics. […] These critical cellular processes in which NTMT1 is implicated, coupled with emerging links to cellular dysfunction, strengthen the inference that NTMT1 is a compelling novel anticancer target. Progress have been made in understanding the molecular properties of NTMT1 and the biological consequences of protein alpha-N-terminal methylation, but there are no specific small molecule probes available for NTMT1 to fully characterize its MTase activity. To address this unmet need, a panel of assay is created and established to enable quantitative high-throughput screening (qHTS) for novel, potent, and selective small molecule NTMT1 inhibitors. Two orthogonal qHTS that use different reagents (ThioGlo vs. MTaseGlo) are developed for primary robotic screening against the NCATS chemical library of more than 400,000 small molecules. Identified inhibitors are reacquired, validated, and further characterized. […] A pilot screen against the LOPAC library of 1280 compounds is carried out to assess performance of the optimized qHTS in 1536-well plate format. Early Translation Branch (ETB) National Center for Advancing Translational Sciences (NCATS) National Institute of Health (NIH)
Materials: NTMT1 enzyme, substrate SPKRIA, control peptide RCC1-6 is provided by the Huang laboratory. ThioGlo3 Assay: In brief, 125nM NTMT1 enzyme was dispensed into a 1536-well assay plate with Aurora Discovery BioRAPTR Flying Reagent Dispenser (FRD, Beckton-Dickenson). Compounds (at various concentration) or 1uM RCC1-6 (SPKRIA) control were transferred to the assay plate using the Kalypsys 1536-pintool apparatus. After 1 min of room temperature incubation, 1uL of substrate (100uM SAM, 10uM SAHH, 15uM ThioGlo3) was added to the wells bringing the final assay volume to 4uL. Initial (background) fluorescence readout (EX: 340nm, EM: 450nm) was then detected using the PerkinElmer ViewLux microplate imager and a final fluorescence readout was taken after 30 min of room temperature incubation. The data was normalized to the background fluorescence.

Furin (Homo sapiens) = Furin (Homo sapiens) (UniProt P09958); assay: Furin counterscreen qHTS for Zika virus inhibitors (AID 1347149);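 further: purified recombinant full-length human furin enzyme at 5 nM; fluorescence gain from furin cutting a BOC-RVRR-AMC peptide substrate over 15 min; top concentration of the series differs between compounds; nearly all actives have a fitted effect of over 70% in size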
Furin (Homo sapiens), sequence (P09958 whole entry, looked up): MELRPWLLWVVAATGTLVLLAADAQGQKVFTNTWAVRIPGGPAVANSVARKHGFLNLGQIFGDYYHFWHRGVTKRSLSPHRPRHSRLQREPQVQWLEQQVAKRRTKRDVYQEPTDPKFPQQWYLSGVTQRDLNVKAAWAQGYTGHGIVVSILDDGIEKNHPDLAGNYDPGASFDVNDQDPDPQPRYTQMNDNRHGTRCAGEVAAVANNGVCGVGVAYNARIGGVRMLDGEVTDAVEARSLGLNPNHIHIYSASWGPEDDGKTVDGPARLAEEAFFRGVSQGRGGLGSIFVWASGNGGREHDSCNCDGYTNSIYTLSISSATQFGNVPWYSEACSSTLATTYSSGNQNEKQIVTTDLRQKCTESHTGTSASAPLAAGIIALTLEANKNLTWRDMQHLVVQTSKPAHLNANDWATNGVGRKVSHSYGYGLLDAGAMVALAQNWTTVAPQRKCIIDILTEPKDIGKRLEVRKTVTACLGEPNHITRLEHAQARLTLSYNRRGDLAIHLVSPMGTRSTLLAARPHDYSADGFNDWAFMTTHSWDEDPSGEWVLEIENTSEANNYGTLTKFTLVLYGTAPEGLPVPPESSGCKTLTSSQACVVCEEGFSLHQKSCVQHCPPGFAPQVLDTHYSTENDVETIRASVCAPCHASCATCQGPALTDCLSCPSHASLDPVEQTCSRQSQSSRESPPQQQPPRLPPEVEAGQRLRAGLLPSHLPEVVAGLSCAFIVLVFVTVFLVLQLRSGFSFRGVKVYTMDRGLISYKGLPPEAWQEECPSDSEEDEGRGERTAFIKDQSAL
Method in brief: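 Counterscreen measures cleavage of 2 microM BOC-RVRR-AMC, below its ~15 microM Km, by 5 nM full-length human furin at pH 7.0 after a 15-min compound preincubation. Inhibition derives from the 15-min fluorescence increase at 37C.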

CC[n+]1c(-c2ccccc2)c2cc(N)ccc2c2ccc(N)cc21
Potency [1]: 9.27 µM (active) | Potency [2]: 1.65 µM (active) | Potency [3]: 14.7 µM (active) | Potency [4]: 2.61 µM (active) | Potency [5]: 16.5 µM (active) | Potency [6]: 1.17 µM (active) | Potency [7]: inactive

COc1ccc2c(C(=O)c3ccc(Cl)cc3)c(C)n(CC(=O)O)c2c1
Potency [1]: inactive | Potency [8]: inactive | Potency [2]: inactive | Potency [3]: inactive | Potency [5]: inactive | Potency [6]: inactive | Potency [7]: inactive

CCCCCCCCCCCC[N+](C)(C)CCOc1ccccc1
Potency [8]: 13.1 µM (active) | Potency [2]: 7.37 µM (active) | Potency [3]: 18.5 µM (active) | Potency [4]: 16.5 µM (active) | Potency [5]: 14.7 µM (active) | Potency [6]: 20.8 µM (active) | Potency [7]: 20.9 µM (active)

C[C@@H]1O[C@@H](O[C@@H]2C=C3CC[C@@H]4[C@H](CC[C@]5(C)[C@@H](c6ccc(=O)oc6)CC[C@]45O)[C@@]3(C)CC2)[C@H](O)[C@H](O)[C@H]1O
Potency [3]: 0.0033 µM (active) | Potency [5]: 0.185 µM (active) | Potency [7]: 0.0264 µM (active)

O=C(O)Cc1ccccc1
Potency [1]: inactive | Potency [8]: inactive | Potency [2]: inactive | Potency [7]: inactive

COC(=O)C1=CCCN(C)C1
Potency [1]: inactive | Potency [8]: inactive | Potency [2]: inactive | Potency [3]: inactive | Potency [4]: inactive | Potency [6]: inactive | Potency [7]: inactive | outcome [9]: inactive

ClC1=C(Cl)C2(Cl)C(CBr)CC1(Cl)C2(Cl)Cl (stereo unspecified)
Potency [1]: inactive | Potency [2]: inactive | Potency [3]: inactive | Potency [4]: inactive | Potency [5]: inactive | Potency [6]: inactive | Potency [7]: inactive

CCCCCCCCC(=O)NCc1ccc(O)c(OC)c1
Potency [1]: inactive | Potency [8]: inactive | Potency [2]: inactive | Potency [3]: inactive | Potency [4]: inactive | Potency [5]: inactive | Potency [6]: inactive | Potency [7]: inactive

CN(C)C(=S)SSC(=S)N(C)C
Potency [1]: inactive | Potency [8]: 3.69 µM (active) | Potency [2]: 0.233 µM (active) | Potency [3]: 16.5 µM (active) | Potency [5]: 10.4 µM (active) | Potency [7]: 11.8 µM (active)

CN1[C@@H]2CC[C@H]1CC(OC(=O)c1cc(Cl)cc(Cl)c1)C2 (stereo partly specified)
Potency [1]: inactive | Potency [8]: inactive | Potency [4]: inactive | Potency [5]: inactive | Potency [6]: inactive

Oc1ccc([C@H]2CNCc3c2ccc(O)c3O)cc1O
outcome (Furin (Homo sapiens)): inactive

Cc1ccc([N+](=O)[O-])[c]2c1[O][Hg]2
Potency [1]: 16.5 µM (active) | Potency [8]: 9.27 µM (active) | Potency [2]: 0.233 µM (active) | Potency [3]: 0.827 µM (active) | Potency [5]: 1.04 µM (active) | Potency [6]: 2.61 µM (active) | Potency [7]: 3.72 µM (active)

NC(=O)CN1CCCC1=O
outcome [9]: inactive

COc1ccc(C(=O)N2CCCC2=O)cc1
Potency [1]: inactive | Potency [8]: inactive | Potency [2]: inactive | Potency [5]: inactive | Potency [7]: inactive | outcome [9]: inactive

CC1Sc2c(C(=O)O)c(=O)c3cc(F)c(N4CCNCC4)cc3n21 (stereo unspecified)
Potency [1]: inactive | Potency [8]: inactive | Potency [2]: inactive | Potency [6]: inactive | Potency [7]: inactive

O=C(O)c1nn(Cc2ccc(Cl)cc2Cl)c2ccccc12
outcome [9]: inactive

C[C@@H]1C[C@@H]([C@H](O)CC2CC(=O)NC(=O)C2)C(=O)[C@@H](C)C1
Potency [1]: inactive | Potency [8]: 3.29 µM (active) | Potency [3]: 2.61 µM (active) | Potency [4]: 0.737 µM (active) | Potency [6]: 0.928 µM (active)

CCc1ccc(C2CCNCC2)cc1
Potency [1]: inactive | Potency [8]: inactive | Potency [2]: inactive | Potency [4]: inactive | Potency [5]: inactive | Potency [6]: inactive | Potency [7]: inactive

CC(C)=CCN1CC[C@@]2(C)c3cc(O)ccc3C[C@@H]1[C@@H]2C
outcome (Furin (Homo sapiens)): inactive

— PubChem BioAssay (NCATS)
